# V-ATPase pH – yeast V-ATPase proton transport regulation by pHLuorin; response, % at 10 µM; 0.37% of 350,000 active; S. cerevisiae, pHLuorin cytosolic pH fluorescence; in the data active = response mostly above about 7.3%, no sharp cut-off; inactive = mostly below about 5.4%; also: actives read high
# GC-B act – GC-B (human) receptor activation; 0.11% of 370,000 active; HEK293-GC-B cells, CNP EC30, cGMP TR-FRET; 0% at EC30 CNP, 100% saturating CNP; activation, % at 10 µM;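 active = activation at 10 µM reaching about 35% in either raw or pattern-adjusted values, limit read from the data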
# PG9 Ab binder – binds the HIV-1 gp120 antibody PG9; TR-FRET gp120-PG9 antibody binding; inhibition, % at 6.7 µM; 0.43% of 360,000 active; in the data active = inhibition above about 8.5%
# NPR1 activator – GC-A (human) enzyme activation; activation, % at 10 µM; HEK293 GC-A cells, cGMP TR-FRET, EC30 ANP; 0% at EC30 ANP, 100% saturating ANP; 0.14% of 370,000 active; P16066; in the data active = activation above about 40%
# Rev-erbA mod – modulators of human Rev-erb alpha DNA binding; Rev-erbα–FITC-DNA binding, fluorescence polarization, 90 min; AID 1259318; activity, % at 10 µM; 0.79% of 370,000 active; P20393;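 active = activity above about 14%, limit read from the data; passing the limit was not always enough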;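 also: 0% = DMSO wells with 35 nM protein and 100% = DMSO wells with 750 nM protein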
# Numbers without * were called inactive; · = no result shown. A selection: hits, their analogues and other compounds. The true share with any hit is near 1.6%.
SMILES,V-ATPase pH,GC-B act,PG9 Ab binder,NPR1 activator,Rev-erbA mod
C/C=C(/C)C(=O)O[C@@H]1[C@H](OC(=O)C=C(C)C)c2c(ccc3ccc(=O)oc23)OC1(C)C,1,-6,3,-6,-7
Nc1cc(Cl)ccc1Oc1ccc2ccccc2c1,16*,-5,0,5,1
NC(=O)c1cccc(-c2coc3c(C(=O)NC4CCCCC4)cccc23)c1,·,35*,-1,30,4
CC(=O)NC12CC3CC(C1)CC(C(=O)Nc1nc4ccc(F)cc4s1)(C3)C2,0,-1,-1,43*,0
Brc1ccccc1Cn1c(-c2cscn2)nc2ccccc21,-2,39*,-1,36,1
O=C(NCc1cccnc1)c1cccc(S(=O)(=O)N2CCOCC2)c1,15*,4,1,4,-4
Cc1sc2ncnc(N/N=C/c3cccc(O)c3)c2c1C,-4,-2,-1,-3,-4
Cc1ccc(-c2nnc(SCC(=O)Nc3ccc(S(=O)(=O)N4CCCCCC4)cc3)o2)cc1,4,-5,2,-5,0
COC(=O)Cn1c(=NC(=O)CSCC(=O)Nc2cc(C)on2)sc2cc(C(=O)OC)ccc21,2,0,-2,2,5
Cc1cc(C)cc(NC(=O)O[C@@H]2CC[C@@]34CCCN3C(=O)CCC[C@H]4C2)c1,·,-5,·,2,-3
O=C1CCC[C@H]2C[C@H](NCc3cccnc3)CC[C@]23CCCN13,·,-1,·,1,0
O=C(CCN1CCC2CCC(C2)C1)c1ccc(F)cc1 (stereo unspecified),7,-3,-1,72*,-4
O=C1C=CC(=Nc2cccc3c2C(=O)c2ccccc2-3)O1,11*,·,·,·,·
Cc1ccc2cc(C#N)c(SCC(=O)NCc3ccco3)nc2c1,2,-4,0,-6,6
O=C([C@@H]1C[C@H]1c1ccccc1)N1CC[C@H]2[C@H](CCCN2Cc2ccccc2)C1,·,7,·,0,11
COc1ccc(NC2CCCCC2NS(=O)(=O)c2ccc(C)cc2)cc1 (stereo unspecified),21*,-7,1,-6,-5
COc1cccc(N2CCN(c3ccc4nnc(CCC(=O)Nc5ccc(F)cc5)n4n3)CC2)c1,8,-9,-1,-2,3
O=C(Nc1cccc([N+](=O)[O-])c1)c1ccc2c(c1)C(=O)N(c1ccccn1)C2=O,-3,10,-2,42*,5
Nc1nc2c(ncn2[C@@H]2O[C@H](CNCC3=Cc4cc(O)ccc4OC3)[C@@H](O)[C@H]2O)c(=O)[nH]1,·,39*,-1,47*,2
O=C(NC(=S)Nc1ccc2oc(=O)ccc2c1)c1ccccc1F,2,1,0,-2,0
CC(C)(N[C@@H](Cc1c[nH]c2ccccc12)C(=O)NCCCc1ccccc1)C(=O)NCc1ccccc1,·,-5,·,-3,3
COc1ccc(C(=O)C2CCN(c3ncnc4sccc34)CC2)cc1,·,-4,·,4,0
O=C(CCN1CCC(c2ccccc2)C1)c1ccccc1 (stereo unspecified),-1,-2,·,59*,-7
Nc1ccc(C(=O)n2c3ccccc3c3ccccc32)cc1,-1,-9,2,50*,1
CCc1nnc2c(NCCc3ccc(OC)c(OC)c3)nc3ccccc3n12,0,53*,6,40*,-4
SMILES,V-ATPase pH,GC-B act,PG9 Ab binder,NPR1 activator,Rev-erbA mod
CC(C)[C@H](NC(=O)c1ccccc1F)C(=O)OCC(=O)NC1CC1,20*,-2,-1,2,-2
CC(C)(C)c1ccc(-c2nnc(SCC(=O)Nc3ccc4cn[nH]c4c3)n2-c2ccc(Cl)cc2)cc1,·,-2,·,-4,-3
COC(=O)CNC(=O)CNC(=O)c1nn(-c2ccc(OC)c(OC)c2)c(=O)c2ccccc12,2,3,-3,5,1
Cc1cccc(C(=O)Nc2nc3ncccn3c2-c2ccc(F)cc2)c1,·,-3,·,-1,-5
CC(=O)c1sc(C(C)(C)C)cc1NC(=O)/C=C/C(=O)O,4,6,0,6,-4
CC(C)(C)N(Cc1cn(Cc2ccccc2)nn1)S(=O)(=O)c1ccc(N2CCCC2)cc1Br,·,2,·,0,0
O=[N+]([O-])c1cc2no[n+]([O-])c2cc1N1CCCCC1,42*,20,-1,42*,3
O=C1C=C(c2ccc3[nH]ccc3c2)C[C@@H](c2ccc(F)cc2)C1,0,36*,0,3,-1
c1coc(CSSCc2ccco2)c1,9.5*,2,0,-1,-7
CCC[C@H]1[C@@H](O)CC[C@@]23CCCN2C(=O)CCC[C@@H]13,·,-2,·,-1,4
CC(=O)N(C1=C(Cl)C(=O)c2ccccc2C1=O)C1CCCCC1,141*,-5,1,5,-9
CCCCN(C)CCNS(=O)(=O)c1ccc2c(c1)n(C)c(=O)c(=O)n2C,18*,1,0,3,6
CN1CCN(c2ccccc2NC(=O)c2cc(Br)ccc2Cl)CC1,-1,2,-4,0,0
CC(COc1cccc(F)c1)CN1CCC(C(O)(c2ccccc2)c2ccccc2)CC1 (stereo unspecified),·,-4,·,-12,-7
Cc1cc(Br)c(NC(=O)COC(=O)CSc2nnc(-c3ccc(Cl)cc3)o2)c(Br)c1,-1,-12,-2,60*,6
CCOC(=O)[C@@]12CN(C(=O)OC(C)(C)C)CC=C1N(Cc1ccc(OC)cc1)C(=O)[C@H]2CC(=O)N1CCCCC1,·,2,·,0,1
COc1ccc2nc(NC(=O)c3cccc(N4C(=O)CCC4=O)c3)sc2c1,-2,0,0,54*,10
COC(=O)C1CN(Cc2ccccc2)CCS(=O)(=O)N1Cc1cn(Cc2ccc(C)cc2)nn1 (stereo unspecified),·,-1,·,-1,8
CCSc1nnc(NC(=O)c2cccs2)s1,16*,3,1,2,-2
COc1ccc(/C=C/S(=O)(=O)NCCc2ccccc2)c(CNC(=O)OC(C)(C)C)c1,·,-2,·,-6,-2
CCOC(=O)c1cnc2ccc(C(=O)OC)cc2c1NCCc1ccc(OC)c(OC)c1,-1,36*,-1,28,1
O=C(NCC1COc2ccccc2O1)c1ccc(NC(=O)c2c(Cl)cccc2Cl)cc1 (stereo unspecified),·,1,·,2,5
O=C(Cn1nnc(-c2ccc(F)cc2)n1)OCC(=O)c1ccccc1,-3,-3,1,49*,-11
CC1=C/C(=N\OS(=O)(=O)c2ccccc2)C(C(C)C)=CC1=O,30*,·,·,·,·

# Source: PubChem
